Reference: PubChem BioAssay AID1851 (National Center for Advancing Translational Sciences (NCATS), 2009)
Among all 16,000 compounds or so, about 5,700 (36%) were called active. Not shown: some 24% with an inconclusive outcome. The list shows a part of the results. Values without a mark were called inactive. The call rests on the fitted dose curve; in most records, active means well fitted curve in the direction sought with a large enough effect; inconclusive means small, poorly fitted or top-dose-only effect, or effect the other way; inactive means no such curve, though single readings can be large or run the other way.
On the % scale 0 is the no-effect control and ±100 the full control effect.

The compounds below were run against Cytochrome P450 1A2 (Homo sapiens) (UniProt P05177) (assay: Cytochrome panel assay with activity outcomes). Settings: recombinant CYP, pro-luciferin dealkylation, luminescence, p450-cyp1a2; series mostly up to 57.1 µM.
Sequence of Cytochrome P450 1A2 (Homo sapiens) (P05177 whole entry, looked up): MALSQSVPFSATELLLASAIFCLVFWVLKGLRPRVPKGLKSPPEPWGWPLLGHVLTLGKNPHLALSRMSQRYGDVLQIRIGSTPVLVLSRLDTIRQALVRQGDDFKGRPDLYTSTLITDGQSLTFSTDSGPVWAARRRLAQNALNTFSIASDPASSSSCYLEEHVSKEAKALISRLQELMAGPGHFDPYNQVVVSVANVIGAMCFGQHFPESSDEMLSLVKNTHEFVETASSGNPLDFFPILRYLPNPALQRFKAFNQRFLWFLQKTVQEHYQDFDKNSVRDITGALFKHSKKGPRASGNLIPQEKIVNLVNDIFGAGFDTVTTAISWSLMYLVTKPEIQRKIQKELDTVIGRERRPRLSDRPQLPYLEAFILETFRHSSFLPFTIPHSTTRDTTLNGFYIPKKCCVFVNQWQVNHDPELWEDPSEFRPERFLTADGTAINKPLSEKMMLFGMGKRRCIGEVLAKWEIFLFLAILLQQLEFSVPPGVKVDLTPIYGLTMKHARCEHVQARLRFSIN
In the case of `CC(=O)NCCNc1ncncc1-c1ccc(N(C)C)cc1`, the AC50 was 6.31 µM (active).
`CN(C)S(=O)(=O)Oc1cccc(C(=O)Nc2ccccc2Cl)c1` was tested, and the AC50 was 2 µM (active).
For `COc1ncc2nc(-c3cc(F)cc(F)c3)c(=O)n(C[C@H]3CCCO3)c2n1`, the AC50 was 3.16 µM (active).
For `COc1ccc(-n2c(=O)c(-c3cccs3)nc3cncnc32)cc1`, the AC50 was 10 µM (active).
With `Cc1ccc(CSc2nnc([C@@H]3CCCN3)o2)cc1` the AC50 was 15.8 µM (active).
Compound `O=c1[nH]c(=S)c2[nH]c(=O)n(-c3ccccc3)c2[nH]1` has an activity, negative = inhibition of -1.84% [at 11.4 µM].
For `Oc1ccccc1CNCc1ccccc1O`, the activity, negative = inhibition was -17.8% [at 11.4 µM].
In the case of `COc1cc(CNCCc2c[nH]c3ccccc23)ccc1OCc1ccccc1F`, the AC50 was 25.1 µM (active).
For `Cc1ccc(-c2ccc(=O)n(CC(=O)NCCN(C)C)n2)cc1`, the AC50 was “inactive”.
`N[C@@](CCc1ccccc1)(C(=O)O)c1ccccc1` gave an activity, negative = inhibition of -9.59% [at 11.4 µM].
In the case of `O=C(Nc1cccc(F)c1)N1CC2(CCN(C(=O)c3cc(C(F)(F)F)cc(C(F)(F)F)c3)CC2)C1`, the AC50 was “inactive”.
`Cc1cccc(Nc2ccccc2C(=O)OCC(=O)N(C)C2CCS(=O)(=O)C2)c1C` (stereo unspecified) was tested, and the AC50 was “inactive”.
With `Cc1nc2cnc(N3CCOCC3)nc2n(Cc2cccs2)c1=O` the AC50 was 2 µM (active).
`O=C(N/N=C1/C[C@@H](O)[C@@H](O)[C@@H]2[C@@H]3C(=O)N(Cc4ccccc4)C(=O)[C@H]3CC[C@H]12)OCc1ccccc1` showed an activity, negative = inhibition of -7.17% [at 11.4 µM].
In the case of `COC(=O)N1CCC2(CC1)CN(C(=O)Nc1cccc(C#N)c1)C2`, the AC50 was “inactive”.
With `COc1ccc(C2c3c(ncn(CCN4CCOCC4)c3=N)Oc3ccc4ccccc4c32)cc1OC` (stereo unspecified) the AC50 was “inactive”.
In the case of `Cc1occc1C(=O)NNC(=O)Cc1ccccc1`, the AC50 was “inactive”.
`O=C(Nc1cccc(F)c1)N1CC2(CCN(C(=O)c3csnn3)CC2)C1` was tested, and the AC50 was “inactive”.
`N[C@@H](C(=O)O)c1ccc(C(=O)O)cc1` was tested, and the AC50 was “inactive”.
For `O=C1[C@H]2[C@H]3[C@H](O)[C@H](O)C/C(=N/OC[C@@H](O)COCc4ccco4)[C@@H]3CC[C@@H]2C(=O)N1Cc1ccc2c(c1)OCO2`, the activity, negative = inhibition was -3.61% [at 11.4 µM].
`CCCn1cnc2c(SCC(=O)O)nc(N)nc21` showed an activity, negative = inhibition of 1.5% [at 11.4 µM].
Compound `C#CCCCO/N=C1/C[C@@H](O)[C@@H](O)[C@@H]2[C@@H]3C(=O)N(CC)C(=O)[C@H]3CC[C@H]12` has an activity, negative = inhibition of -27.8% [at 11.4 µM].
`Cc1ccc(N(C(=O)c2csnn2)C(C(=O)NC(C)(C)C)c2cccs2)cc1` (stereo unspecified) was tested, and the AC50 was “inactive”.
`Cc1cc(C)nc(SCc2nnc(SCC(N)=O)n2Cc2ccco2)n1` was tested, and the AC50 was “inactive”.
For `CCOC(=O)C1=C(C)NC(=O)NC1c1ccoc1` (stereo unspecified), the AC50 was 15.8 µM (active).
`COc1cccc(Cn2c(=O)cnc3cnc(Oc4cccc(Cl)c4)nc32)c1` was tested, and the AC50 was 12.6 µM (active).
